Results published in the supplement of paper PMC11732987, “Enantioselective OTUD7B fragment discovery through chemoproteomics screening and high-throughput optimisation” (Communications Chemistry, 2025).

How the values were obtained:
Assay in all cases: log2 ratio of Biotin-Ahx-Ub-VS probe labelling (fragment/DMSO); higher = less target engagement (more negative = stronger competition), active = hit call of the paper (q ≤ 0.05, log2 ratio ≤ -1)
Conditions in all cases: compound concentration: 200 uM; treatment time: 3 h
USP34 = USP34 (UniProt Q70CQ2)
Chain of USP34 (Q70CQ2 whole entry, the tested form may be a part): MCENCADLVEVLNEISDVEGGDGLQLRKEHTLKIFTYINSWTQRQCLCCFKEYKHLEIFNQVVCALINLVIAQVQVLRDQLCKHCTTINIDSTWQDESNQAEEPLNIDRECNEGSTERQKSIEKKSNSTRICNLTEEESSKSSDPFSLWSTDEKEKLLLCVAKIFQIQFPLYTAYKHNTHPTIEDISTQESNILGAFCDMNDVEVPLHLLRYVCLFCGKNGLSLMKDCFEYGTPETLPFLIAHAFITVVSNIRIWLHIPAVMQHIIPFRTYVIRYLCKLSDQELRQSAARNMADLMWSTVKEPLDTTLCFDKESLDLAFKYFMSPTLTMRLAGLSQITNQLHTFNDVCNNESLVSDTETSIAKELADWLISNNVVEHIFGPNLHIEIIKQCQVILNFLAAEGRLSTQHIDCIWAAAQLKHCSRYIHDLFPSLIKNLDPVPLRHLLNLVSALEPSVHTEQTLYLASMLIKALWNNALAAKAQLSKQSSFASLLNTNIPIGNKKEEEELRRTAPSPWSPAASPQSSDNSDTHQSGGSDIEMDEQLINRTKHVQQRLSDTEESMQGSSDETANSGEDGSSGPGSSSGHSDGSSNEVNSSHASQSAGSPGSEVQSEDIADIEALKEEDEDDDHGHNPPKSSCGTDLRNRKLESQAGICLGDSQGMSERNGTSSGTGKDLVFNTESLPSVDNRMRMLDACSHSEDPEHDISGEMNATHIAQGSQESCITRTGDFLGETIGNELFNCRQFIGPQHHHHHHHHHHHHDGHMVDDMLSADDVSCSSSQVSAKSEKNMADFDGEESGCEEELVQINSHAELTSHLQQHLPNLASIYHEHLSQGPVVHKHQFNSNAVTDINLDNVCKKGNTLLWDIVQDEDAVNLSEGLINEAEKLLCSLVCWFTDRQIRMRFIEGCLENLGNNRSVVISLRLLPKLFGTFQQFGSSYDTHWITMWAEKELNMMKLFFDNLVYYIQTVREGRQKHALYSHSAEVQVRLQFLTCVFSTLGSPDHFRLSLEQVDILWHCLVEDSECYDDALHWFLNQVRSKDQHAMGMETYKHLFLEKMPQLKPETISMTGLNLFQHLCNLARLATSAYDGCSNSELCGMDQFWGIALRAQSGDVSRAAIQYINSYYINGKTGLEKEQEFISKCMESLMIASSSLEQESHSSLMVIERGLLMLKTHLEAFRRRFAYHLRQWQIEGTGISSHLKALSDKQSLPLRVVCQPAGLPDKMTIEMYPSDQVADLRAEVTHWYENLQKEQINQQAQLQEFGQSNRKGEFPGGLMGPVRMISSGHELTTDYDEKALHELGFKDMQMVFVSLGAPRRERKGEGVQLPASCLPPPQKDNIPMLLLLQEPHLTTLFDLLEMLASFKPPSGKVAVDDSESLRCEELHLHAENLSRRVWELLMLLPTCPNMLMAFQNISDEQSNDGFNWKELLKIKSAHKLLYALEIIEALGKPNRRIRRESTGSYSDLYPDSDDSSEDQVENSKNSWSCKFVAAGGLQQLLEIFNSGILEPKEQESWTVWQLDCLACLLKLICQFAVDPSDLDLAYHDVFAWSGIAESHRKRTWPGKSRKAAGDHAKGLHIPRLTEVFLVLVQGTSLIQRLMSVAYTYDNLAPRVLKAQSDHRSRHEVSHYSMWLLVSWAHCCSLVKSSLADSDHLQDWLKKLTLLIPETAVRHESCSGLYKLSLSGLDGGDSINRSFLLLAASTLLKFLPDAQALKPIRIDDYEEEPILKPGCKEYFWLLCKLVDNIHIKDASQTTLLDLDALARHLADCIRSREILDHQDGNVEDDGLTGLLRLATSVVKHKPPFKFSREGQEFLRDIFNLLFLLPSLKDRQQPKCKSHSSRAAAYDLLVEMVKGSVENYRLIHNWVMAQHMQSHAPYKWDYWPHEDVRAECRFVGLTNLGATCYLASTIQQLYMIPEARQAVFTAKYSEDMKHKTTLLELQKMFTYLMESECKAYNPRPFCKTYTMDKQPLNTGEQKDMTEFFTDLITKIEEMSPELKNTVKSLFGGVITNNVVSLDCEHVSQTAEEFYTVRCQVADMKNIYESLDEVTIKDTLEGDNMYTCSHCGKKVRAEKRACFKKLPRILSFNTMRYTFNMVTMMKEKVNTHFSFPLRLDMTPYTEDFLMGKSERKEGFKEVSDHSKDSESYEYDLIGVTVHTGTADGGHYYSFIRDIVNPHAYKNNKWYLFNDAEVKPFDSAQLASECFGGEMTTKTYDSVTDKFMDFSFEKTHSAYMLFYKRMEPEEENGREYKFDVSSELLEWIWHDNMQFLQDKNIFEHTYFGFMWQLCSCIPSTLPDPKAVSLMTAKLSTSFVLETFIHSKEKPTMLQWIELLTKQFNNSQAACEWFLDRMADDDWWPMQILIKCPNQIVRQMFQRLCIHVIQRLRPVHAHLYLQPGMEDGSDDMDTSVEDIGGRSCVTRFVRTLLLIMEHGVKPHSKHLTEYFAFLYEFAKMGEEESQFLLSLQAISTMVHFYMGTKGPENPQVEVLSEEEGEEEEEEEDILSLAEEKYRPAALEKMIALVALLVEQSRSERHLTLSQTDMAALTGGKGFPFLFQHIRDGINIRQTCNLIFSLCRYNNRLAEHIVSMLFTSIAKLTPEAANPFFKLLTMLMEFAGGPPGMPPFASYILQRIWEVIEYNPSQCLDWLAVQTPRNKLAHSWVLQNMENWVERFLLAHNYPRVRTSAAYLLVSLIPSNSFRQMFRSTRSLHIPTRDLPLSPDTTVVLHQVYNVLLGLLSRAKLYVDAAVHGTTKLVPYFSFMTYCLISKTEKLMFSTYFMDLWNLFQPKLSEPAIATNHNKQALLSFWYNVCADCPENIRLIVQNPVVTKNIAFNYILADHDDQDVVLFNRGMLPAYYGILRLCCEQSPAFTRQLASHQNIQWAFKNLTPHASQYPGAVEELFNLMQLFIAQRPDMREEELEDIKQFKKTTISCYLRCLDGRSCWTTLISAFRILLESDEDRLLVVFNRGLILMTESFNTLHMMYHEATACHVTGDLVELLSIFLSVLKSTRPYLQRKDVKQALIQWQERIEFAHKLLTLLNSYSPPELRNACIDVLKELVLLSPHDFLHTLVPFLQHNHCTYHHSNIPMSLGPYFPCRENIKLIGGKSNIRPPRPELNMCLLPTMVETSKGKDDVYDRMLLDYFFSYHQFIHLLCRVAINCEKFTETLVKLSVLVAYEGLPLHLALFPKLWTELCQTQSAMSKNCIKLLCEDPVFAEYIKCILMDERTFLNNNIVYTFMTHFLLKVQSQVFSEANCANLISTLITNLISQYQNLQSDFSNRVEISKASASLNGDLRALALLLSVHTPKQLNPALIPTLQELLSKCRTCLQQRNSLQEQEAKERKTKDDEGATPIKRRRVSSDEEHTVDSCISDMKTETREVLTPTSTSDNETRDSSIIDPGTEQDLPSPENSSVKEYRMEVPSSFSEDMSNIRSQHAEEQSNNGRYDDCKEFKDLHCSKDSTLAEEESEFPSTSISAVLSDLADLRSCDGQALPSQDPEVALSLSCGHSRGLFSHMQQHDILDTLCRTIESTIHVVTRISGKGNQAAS
Procedure, shortened: (§1)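 HEK293T lysate, 495 µg per sample in Tris/CHAPS/IGEPAL buffer with protease inhibitors, was treated in triplicate with fragment at 200 µM or vehicle for 3 h and then with Biotin-Ahx-Ub-VS at 0.5 µM final for 1 h. Labelled DUBs were NeutrAvidin-enriched, digested with LysC and trypsin, and run by diaPASEF LC-MS/MS. Spectronaut label-free quantities were global-median-normalised, and values are average log2 fragment/vehicle ratios by unpaired t-test on proteins with ≥2 unique peptides.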

USP36 = biological target: T1, USP36 (UniProt Q9P275)
T1 sequence (whole entry): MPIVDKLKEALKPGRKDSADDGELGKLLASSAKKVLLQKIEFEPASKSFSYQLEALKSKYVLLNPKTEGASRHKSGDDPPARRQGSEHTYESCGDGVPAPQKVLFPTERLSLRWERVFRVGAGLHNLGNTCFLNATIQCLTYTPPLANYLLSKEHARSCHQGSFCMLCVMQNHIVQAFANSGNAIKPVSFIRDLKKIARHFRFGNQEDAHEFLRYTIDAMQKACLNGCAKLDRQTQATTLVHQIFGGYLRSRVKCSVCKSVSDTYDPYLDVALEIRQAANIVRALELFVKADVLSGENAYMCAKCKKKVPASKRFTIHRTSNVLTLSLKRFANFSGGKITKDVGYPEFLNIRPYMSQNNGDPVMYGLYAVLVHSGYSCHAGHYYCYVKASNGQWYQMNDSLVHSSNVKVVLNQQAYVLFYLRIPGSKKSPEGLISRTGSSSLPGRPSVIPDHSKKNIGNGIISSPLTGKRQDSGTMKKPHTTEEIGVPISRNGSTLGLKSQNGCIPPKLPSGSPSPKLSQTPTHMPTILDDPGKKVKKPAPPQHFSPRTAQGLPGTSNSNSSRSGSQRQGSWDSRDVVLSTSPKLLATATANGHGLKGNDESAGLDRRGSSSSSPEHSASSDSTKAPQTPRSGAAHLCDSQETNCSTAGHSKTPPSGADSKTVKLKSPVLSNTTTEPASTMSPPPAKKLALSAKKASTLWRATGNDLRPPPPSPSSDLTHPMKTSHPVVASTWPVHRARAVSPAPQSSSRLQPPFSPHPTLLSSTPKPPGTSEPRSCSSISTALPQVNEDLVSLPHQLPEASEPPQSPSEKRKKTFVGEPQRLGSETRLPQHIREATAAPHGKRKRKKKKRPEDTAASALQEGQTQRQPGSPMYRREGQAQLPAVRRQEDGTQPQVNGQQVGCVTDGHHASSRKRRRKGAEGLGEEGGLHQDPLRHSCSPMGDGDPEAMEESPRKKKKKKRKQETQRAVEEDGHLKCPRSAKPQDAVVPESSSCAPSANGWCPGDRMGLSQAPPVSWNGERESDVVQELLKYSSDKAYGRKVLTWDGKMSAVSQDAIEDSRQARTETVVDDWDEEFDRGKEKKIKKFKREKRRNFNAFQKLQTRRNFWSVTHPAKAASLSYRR
Procedure, shortened: as §1

USP38 = biological target: T2, USP38 (UniProt Q8NB14)
T2 sequence (whole entry): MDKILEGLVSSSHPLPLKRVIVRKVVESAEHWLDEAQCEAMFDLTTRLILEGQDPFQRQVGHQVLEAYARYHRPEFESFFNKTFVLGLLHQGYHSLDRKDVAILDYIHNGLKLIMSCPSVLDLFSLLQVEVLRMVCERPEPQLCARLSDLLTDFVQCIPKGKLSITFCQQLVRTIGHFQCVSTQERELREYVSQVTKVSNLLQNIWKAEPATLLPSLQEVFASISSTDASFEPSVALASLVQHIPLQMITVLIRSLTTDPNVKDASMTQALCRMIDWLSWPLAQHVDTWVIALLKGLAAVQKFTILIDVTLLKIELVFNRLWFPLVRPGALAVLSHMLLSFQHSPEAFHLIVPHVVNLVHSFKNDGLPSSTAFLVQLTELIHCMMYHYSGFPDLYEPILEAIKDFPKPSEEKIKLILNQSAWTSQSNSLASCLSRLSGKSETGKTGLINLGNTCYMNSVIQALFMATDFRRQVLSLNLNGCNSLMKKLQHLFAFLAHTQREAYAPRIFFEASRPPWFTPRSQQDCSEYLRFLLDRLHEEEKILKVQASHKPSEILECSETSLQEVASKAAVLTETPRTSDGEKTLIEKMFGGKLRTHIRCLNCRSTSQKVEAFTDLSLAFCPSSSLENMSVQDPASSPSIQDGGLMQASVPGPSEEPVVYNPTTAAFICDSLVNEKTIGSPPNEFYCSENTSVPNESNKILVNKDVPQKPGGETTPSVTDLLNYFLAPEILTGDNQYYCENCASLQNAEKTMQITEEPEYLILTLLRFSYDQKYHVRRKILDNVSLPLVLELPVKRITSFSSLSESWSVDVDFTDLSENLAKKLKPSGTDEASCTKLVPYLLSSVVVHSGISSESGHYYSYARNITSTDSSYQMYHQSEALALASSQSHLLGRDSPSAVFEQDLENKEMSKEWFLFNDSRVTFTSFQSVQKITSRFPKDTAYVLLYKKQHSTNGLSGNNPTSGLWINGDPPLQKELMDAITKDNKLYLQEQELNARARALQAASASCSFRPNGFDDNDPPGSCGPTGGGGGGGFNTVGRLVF
Procedure, shortened: as §1

USP39 = biological target: T3, USP39 (UniProt Q53GS9)
T3 sequence (whole entry): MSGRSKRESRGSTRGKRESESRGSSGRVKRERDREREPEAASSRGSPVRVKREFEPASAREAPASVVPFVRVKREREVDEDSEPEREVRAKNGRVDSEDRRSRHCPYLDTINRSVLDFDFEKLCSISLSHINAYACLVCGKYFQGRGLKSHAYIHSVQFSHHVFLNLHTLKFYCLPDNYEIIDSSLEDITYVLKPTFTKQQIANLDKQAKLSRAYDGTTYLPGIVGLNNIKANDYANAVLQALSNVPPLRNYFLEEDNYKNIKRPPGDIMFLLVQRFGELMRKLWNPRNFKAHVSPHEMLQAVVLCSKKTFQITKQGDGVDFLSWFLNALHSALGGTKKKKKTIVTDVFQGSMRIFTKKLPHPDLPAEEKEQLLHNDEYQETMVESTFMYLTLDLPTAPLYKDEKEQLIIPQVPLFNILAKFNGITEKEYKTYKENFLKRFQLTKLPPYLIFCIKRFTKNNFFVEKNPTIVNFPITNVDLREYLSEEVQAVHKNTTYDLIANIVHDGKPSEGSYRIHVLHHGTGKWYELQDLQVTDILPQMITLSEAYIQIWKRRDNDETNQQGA
Procedure, shortened: as §1

USP4 = biological target: T4, USP4 (UniProt Q13107)
T4 sequence (whole entry): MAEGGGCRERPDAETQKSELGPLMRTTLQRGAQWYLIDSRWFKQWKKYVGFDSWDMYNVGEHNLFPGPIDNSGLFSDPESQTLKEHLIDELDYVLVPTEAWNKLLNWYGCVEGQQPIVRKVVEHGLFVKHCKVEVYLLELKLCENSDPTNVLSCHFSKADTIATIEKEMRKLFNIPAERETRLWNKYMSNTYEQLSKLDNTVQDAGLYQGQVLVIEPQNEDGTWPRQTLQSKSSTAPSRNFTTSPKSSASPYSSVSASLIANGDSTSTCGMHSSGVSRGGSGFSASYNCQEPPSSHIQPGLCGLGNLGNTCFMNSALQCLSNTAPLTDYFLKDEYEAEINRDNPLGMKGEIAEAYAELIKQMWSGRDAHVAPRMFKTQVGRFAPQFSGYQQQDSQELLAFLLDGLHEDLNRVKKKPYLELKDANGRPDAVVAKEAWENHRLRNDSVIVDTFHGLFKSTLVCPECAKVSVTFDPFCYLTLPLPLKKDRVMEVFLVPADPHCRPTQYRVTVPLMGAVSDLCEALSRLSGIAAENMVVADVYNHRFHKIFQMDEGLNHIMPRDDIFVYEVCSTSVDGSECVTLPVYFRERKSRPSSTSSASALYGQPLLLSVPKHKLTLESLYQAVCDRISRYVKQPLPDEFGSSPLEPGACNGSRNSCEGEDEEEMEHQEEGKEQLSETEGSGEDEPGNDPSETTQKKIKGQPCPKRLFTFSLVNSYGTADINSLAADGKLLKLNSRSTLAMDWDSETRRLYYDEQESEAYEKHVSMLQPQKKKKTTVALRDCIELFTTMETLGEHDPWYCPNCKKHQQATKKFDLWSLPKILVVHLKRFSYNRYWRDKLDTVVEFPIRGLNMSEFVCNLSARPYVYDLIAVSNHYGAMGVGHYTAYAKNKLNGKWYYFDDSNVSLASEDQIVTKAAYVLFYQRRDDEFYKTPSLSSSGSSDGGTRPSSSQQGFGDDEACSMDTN
Procedure, shortened: as §1

Measured: log2 ratio of Biotin-Ahx-Ub-VS probe labelling

Cl.Cn1cnc2cc(CNC(=O)CCl)ccc21
inactive: USP34 -0.0912 | USP36 -0.188 | USP38 -0.21 | USP39 -0.337 | USP4 -0.0327
